FID counter: compounds displacing fluorescent DNA intercalator, primary screen, artefact control for HCV NS3 helicase inhibitor project, biochemical, FID fluorescence; inhibition, % at 7.9 µM; AID 1845, 2009; actives 0.17% (n = 290,000); DNA fluorescent intercalator displacement; in the data active = inhibition above about 37%;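 also: 0% = vehicle and 100% = reference compound; higher means more ethidium bromide displaced from hairpin DNA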
MEKK2 WT-MEK5: modulators of MEK5 binding to wildtype MEKK2, primary screen, biochemical, multiplex bead flow cytometry, Alexa488-MEK5; Alexa488-MEK5 binding to MEKK2 WT; actives lie on both sides; binding response (% of control), % at 10 µM; Mitogen-activated protein kinase kinase kinase 2 (Homo sapiens), Q9Y2U5; AID 1531, 2009; actives 1.1% (n = 290,000); in the data active = binding response below about 67% or above about 130%
dFosB act: activators of delta FosB homodimer, primary screen, biochemical, fluorescence polarization, TAMRA-CDK5 oligo, single point. activation, % at 25 µM. actives 0.99% (n = 340,000). purified delta FosB; percent of positive-control signal above neutral wells. Protein FosB (Mus musculus), P13346;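 active = mean activation above about 17%, with every replicate also reaching it, limit read from the data, passing the limit was not always enough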
MEKK2 mut-MEK5: MEK5 binding signal on mutant MEKK2 PB1, primary screen, biochemical, multiplex bead flow cytometry, Alexa488-MEK5; Alexa488-MEK5 binding to MEKK2 mutant; percent response, % at 10 µM; actives 0.35% (n = 290,000); in the data active = percent response above about 24%, passing the limit was not always enough
MEKK3 PB1 HTS: modulators of MEKK3-MEK5 PB1 binding, primary screen, biochemical, wildtype MEKK3, multiplex bead flow cytometry, Alexa488-MEK5; binding response (% of control), % at 10 µM; Mitogen-activated protein kinase kinase kinase 3 (Homo sapiens), Q99759; AID 1529, 2009; actives 1.4% (n = 290,000); bead-based flow cytometry, Alexa488-MEK5 binding to MEKK3; actives lie on both sides; 0 = blocked by unlabeled MEK5, 100 = vehicle;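 active = binding response more than 3 SD above or below the average of its plate-row segment, actives on both sides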;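 also: Alexa488 bead fluorescence after subtracting the streptavidin-only scavenger bead signal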
Target sequence (Q99759 whole entry, looked up): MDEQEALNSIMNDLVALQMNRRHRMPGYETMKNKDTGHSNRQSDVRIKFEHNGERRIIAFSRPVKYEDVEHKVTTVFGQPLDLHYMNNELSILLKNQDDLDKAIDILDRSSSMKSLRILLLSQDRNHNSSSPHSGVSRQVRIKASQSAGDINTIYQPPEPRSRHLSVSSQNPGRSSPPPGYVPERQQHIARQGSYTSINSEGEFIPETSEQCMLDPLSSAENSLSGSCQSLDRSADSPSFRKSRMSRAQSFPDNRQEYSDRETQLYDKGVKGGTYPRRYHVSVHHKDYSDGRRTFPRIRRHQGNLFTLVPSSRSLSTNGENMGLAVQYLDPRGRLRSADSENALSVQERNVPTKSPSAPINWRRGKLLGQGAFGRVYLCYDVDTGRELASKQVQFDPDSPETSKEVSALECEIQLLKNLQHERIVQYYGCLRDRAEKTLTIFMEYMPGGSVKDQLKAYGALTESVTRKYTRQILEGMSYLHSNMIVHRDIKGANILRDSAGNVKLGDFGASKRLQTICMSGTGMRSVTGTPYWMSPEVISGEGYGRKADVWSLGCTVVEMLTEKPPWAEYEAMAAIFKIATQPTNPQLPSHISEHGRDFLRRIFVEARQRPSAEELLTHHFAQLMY
* marks the source's active call; other numbers are inactive results; ? = inconclusive; nt = no result given; ! = a repeat was not active; [ ] = dose if it differs, or a comment. Most compounds without a hit are left out; they make up all but 2.9% or so of the library.

SMILES	FID counter	MEKK2 WT-MEK5	dFosB act	MEKK2 mut-MEK5	MEKK3 PB1 HTS
CC1CCC(C(C)C)C(OC(=O)Cn2c(-c3ccc(Br)cc3)[n+](C)c3ccccc32)C1 (stereo unspecified)	26	147*!	-7	11	97
Cc1c(Cl)c(C(=O)NNC(=S)Nc2ccc(F)cc2)nn1C	-3	95	2	-2	101
CN(C)CCCN(CCCN(C)C)C(=S)Nc1ccc(S(=O)(=O)N2CCOCC2)cc1	37*	112	0	22	118
CCN(CC)CCNC(=O)c1ccc(NC(=O)c2ccc(Cl)c(S(=O)(=O)Nc3ccccc3OC)c2)cc1	15	147*	nt	12	104
CCC1(CC)C(=O)C2=C3C1[C@H](C(=O)OC)C=C(C(=O)OC)C[C@H]3n1c(=O)n(-c3ccccc3)c(=O)n1[C@H]2C (stereo partly specified)	nt	102	3	4	108
COc1cccc(NC(=O)c2ccccc2Oc2ccccc2)c1	-26	104	1	3	102
Cc1ccc(C2/C(=C(\O)c3ccc4c(c3)OCCO4)C(=O)C(=O)N2CC2CCCO2)cc1 (stereo unspecified)	-64	103	-2	4	102
Cc1ccc(-c2cc(C(=O)N/N=C/c3ccccc3O)n[nH]2)o1	-20	98	51*	0	98
Cn1c2ccccc2c(=O)c2ccc(C#Cc3ccc(N)cc3)cc21	-17	22*	-3	8	102
CCOC(=O)c1cc(C)sc1/N=C/C1C(=O)CCCC1=O	1	103	-8	1	110
Nc1ccc(Cc2ccc(N)c(O)c2)cc1O	-2	103	44*	0	108
O=C(CN1CCN(S(=O)(=O)c2ccccc2)CC1)N1CCCCC1	nt	nt	5	nt	nt
COc1cccc(OC)c1C(=O)NC(=S)NNC(=O)[C@H]1C[C@@H]1c1ccccc1	-16	93	-3	-14	97
Cc1ccc(NC(=O)c2ccco2)c(NC(=O)c2ccccc2)c1	-6	-12*[inhibitor]	-3	-26	0.0*[inhibitor]
Cc1cccc(C(=O)N/C(=C\c2ccc(C)o2)C(=O)O)c1	-5	-3.0*	1	2	98
CCOC(=O)C1CCN(C(=O)c2ccc3c(c2)NC(=O)/C(=C\c2cccc(C)c2)S3)CC1	-58	95	4	-8	98
CC(C)N(Cc1ccccc1)C(=S)Nc1ccccc1F	-4	82	nt	-25	81
Cc1ccc(S(=O)(=O)N(C)CC(=O)Nc2cc(C)ccn2)cc1	nt	nt	-4	nt	nt
O=C(Nc1cc(S(=O)(=O)N2CCCCC2)ccc1N1CCCCC1)c1ccncc1	-38	105	-6	2	103
COC(=O)CCC(=O)OC1(C)C(=O)C2=CN(Cc3ccc(OC)cc3)C(c3ccc(OC)cc3)=CC2=C(Br)C1=O (stereo unspecified)	nt	nt	-2	11	59
Cc1cccc(/C=C2/Sc3ccc(C(=O)NCCN4CCCC4)cc3NC2=O)c1	9	183*	?	46*	105
Cc1[nH]c2ccc(C(=O)NCCCN3CCCCCC3)cc2c1C	5	173*	3	27*	107
Cc1ccc(C(=O)C(C)OC(=O)C2CCN(c3ccc(C(F)(F)F)cn3)CC2)cc1C (stereo unspecified)	nt	nt	-5	nt	nt
CCSc1nsc(NC(=O)Nc2ccc(F)cc2F)n1	-2	101	23*	0	99
Cc1ccn2c(C=O)c(-c3ccc(F)cc3)c(C=O)c2c1	-8	-3.0*	-23	13	93
SMILES	FID counter	MEKK2 WT-MEK5	dFosB act	MEKK2 mut-MEK5	MEKK3 PB1 HTS
CCOc1ccccc1N(C(=O)c1snc(C(N)=O)c1N)C(C(=O)NCc1ccccc1)c1ccc(O)cc1 (stereo unspecified)	-36	91	-5	-1	97
CC(Sc1nc2c(c(=O)[nH]1)CCCC2)C(=O)Nc1ccc(S(N)(=O)=O)cc1 (stereo unspecified)	-14	98	-3	-2	102
C[N+]1=C(/C=C/Nc2ccccc2Cl)C(C)(C)c2ccccc21	-3	105	-9	5	108
O=C(COC(=O)c1ccco1)NCc1ccc(F)cc1	0	87	9	-8	91
C/C(=N/NC(=O)c1cc(O)c(O)c(O)c1)c1ccc([N+](=O)[O-])cc1	-1	97	-3	-3	98
COc1ccccc1C(=O)N(CCN(C)C)c1nc2cc(C)cc(C)c2s1	13	119	-1	10	101
Cc1ccc(/C=c2/sc3nnc(-c4ccccc4Cl)n3c2=O)o1	-16	94	-3	0	102
COc1ccc(C(C(=O)NC2CCCCC2)N(C(=O)c2snc(C(N)=O)c2N)c2ccc(OC)cc2OC)cc1 (stereo unspecified)	-35	91	?	-5	102
COC(=O)CCC(=O)OC1(C)C(=O)C2=CN(Cc3ccccc3)C(c3ccc(OC)cc3)=CC2=C(Br)C1=O (stereo unspecified)	nt	-6.0*	-12	-4	90
CC1CCN(C(=O)c2cc(Cl)ccc2NC(=O)c2ccco2)CC1	-13	101	0	1	103
CN1/C(=C\C(=O)COC(=O)Cn2nnc(-c3ccccc3)n2)C(C)(C)c2ccccc21	-9	96	52*	1	96
O=C(NCc1ccccc1Cl)C1CCCN(S(=O)(=O)c2cccc3nonc23)C1 (stereo unspecified)	-14	95	39*	-3	99
NC(N)=N/N=C/c1ccc(Cl)c(Cl)c1	5	124	nt	17	104
NC(=O)c1ccc(-c2nnn(CC(=O)Nc3cccc(S(=O)(=O)N4CCCC4)c3)n2)cc1	nt	nt	110*	nt	nt
CCN(CC)CCNC(=O)c1ccc(NC(=O)Nc2cccc3ccccc23)cc1	20	140*	-12	30*	101
Cc1ccc(CNC(=O)C2CCN(S(=O)(=O)c3cccc4nonc34)CC2)cc1	-11	100	21*	-1	103
CCn1c(C)c(C)c2cc(C(=O)NCCCN3CCCCC3)ccc21	10	1.0*	1	31*	103
CCN1CCN(c2ccc(S(=O)(=O)N3CCOCC3)cc2NC(=O)C2CCC(C(C)(C)C)CC2)CC1 (stereo unspecified)	nt	nt	1	nt	nt
COc1ccc2ccccc2c1/C=N/NC(=S)NCCN1CCOCC1	6	100	-4	-5	101
O=S(=O)(c1ccccc1)c1nnn2c1nc(NC1CCN(Cc3ccccc3)CC1)c1ccccc12	5	146*	-120	32*	102
C#CCOCCOCCOCCNc1nc(N2CCN(C(=O)[C@H](Cc3ccc(O)cc3)n3cc([C@@H](N)C(C)CC)nn3)CC2)nc(N2CCN(C(=O)[C@H](CCCCN)n3cc([C@@H](N)CC(C)C)nn3)CC2)n1 (stereo partly specified)	43*	137	nt	19	101
CCCCCCC(=O)Nc1ccc(C(=O)N/N=C/c2cccnc2)cc1	-22	97	9	-3	94

Screens: PubChem, several laboratories
